From PubChem BioAssay (NCATS) come the findings set out here.

Several values for one entry are separate records, joined by “and”; a condition that tells them apart may be missing. Equal entries are not always repeated. Records with an inconclusive call do not appear. Activity calls are given as the source filed them. Calls follow the shape of the dose curve; as a rule, active = well fitted curve in the direction sought with a large enough effect; inconclusive = small, poorly fitted or top-dose-only effect, or another doubt; inactive = no such curve, though single readings can be large or run the other way.
% is scaled to controls: 0 for no effect and ±100 for the full control effect; potency is read from the fitted curve at half-maximal effect.

This assay is described as follows: qHTS Assay for Identifying Gametocytocidal Compounds (AID 743244).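 As to max response: actives lower the fluorescent signal which means gametocytes are killed.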 The settings on record: P. falciparum 3D7 stage III-V gametocytes, alamarBlue, 72 h; max response: stronger effect = lower value. Put shortly:
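A resazurin-based viability read-out was applied to mature P. falciparum gametocytes: 72 h compound treatment, then 24 h dye incubation, with falling fluorescence signalling gametocytocidal effect.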
(Quantitative high-throughput screening tests each substance at several concentrations.)
As to `COc1cc2ncnc(Nc3ccc(F)c(Cl)c3)c2cc1NC(=O)C=CCN1CCCCC1`, the Potency is 11.8 µM (active).
On to `CNc1nccc(-c2cccnc2Oc2cc(C(=O)Nc3cccc(C(F)(F)F)c3)ccc2C)n1`, for which the max response was 8.44% (inactive).
Still for that read-out and setting: then `CNC(=O)c1cc(Oc2ccc(NC(=O)Nc3cc(C(C)(C)C)nn3-c3ccc4ncccc4c3)c(F)c2)ccn1`, with -28.6% (inactive); and `Nc1ccccc1NC(=O)c1ccc(CNC(=O)OCc2cccnc2)cc1`, with -2.71% (inactive).
The same measure, in the same setting: then `COc1cc2c(Nc3ccc(NC(=O)c4ccccc4)cc3)ncnc2cc1OCCCN1CCOCC1`, with -17.9% (inactive).
In the case of `CN(C)CC=CC(=O)Nc1cc2c(Nc3ccc(F)c(Cl)c3)ncnc2cc1O[C@H]1CCOC1`, the Potency was 0.935 µM (active).
Take `C=CC(=O)Nc1cc2c(Nc3ccc(F)c(Cl)c3)ncnc2cc1C#CC(C)(C)N1CCN(C)CC1`: the Potency was 18.7 µM (active).
Same read-out and setting: the value for `C=CC(=O)Nc1cccc(Oc2nc(Nc3ccc(N4CCN(C)CC4)cc3OC)ncc2Cl)c1` was 14.8 µM (active); that for `Nc1nc(Nc2ccc(S(N)(=O)=O)cc2)nn1C(=O)c1c(F)cccc1F` was 11.8 µM (active).
Turning to `Cn1c2cc(S(C)=O)sc2c2cnn(Cc3cccc(N)c3)c(=O)c21` (stereo not given), the max response was 8.65% (inactive).
As for `C1=CCOCc2cc(ccc2OCCN2CCCC2)Nc2nccc(n2)-c2cccc(c2)OCC1`, the max response is 17.1% (inactive).
Same read-out and setting: then `CN(c1ncccc1CNc1nc(Nc2ccc3c(c2)CC(=O)N3)ncc1C(F)(F)F)S(C)(=O)=O`, with 3.79% (inactive).
Consider `C[C@@H](Oc1cc(-c2cnn(C3CCNCC3)c2)cnc1N)c1c(Cl)ccc(F)c1Cl`, for which the Potency was 7.43 µM (active).
Consider `CN[C@H]1CCc2cc(OC)c(OC)c(OC)c2-c2ccc(OC)c(=O)cc21`, for which the max response is -7.45% (inactive).
Same read-out and setting: then `Cc1cnc(Nc2ccc(F)cc2Cl)nc1-c1c[nH]c(C(=O)N[C@H](CO)c2cccc(Cl)c2)c1`, with -28.2% (inactive).
Regarding `NC(=O)Nc1cc(-c2cccc(F)c2)sc1C(=O)N[C@H]1CCCNC1`, the Potency is 18.7 µM (active).
Consider `CC(C)(C)c1cc(C(C)(C)C)c(NC(=O)c2c[nH]c3ccccc3c2=O)cc1O`, for which the max response is 7.52% (inactive).
For `CC(C)(C)c1cnc(CSc2cnc(NC(=O)C3CCNCC3)s2)o1`, the Potency is 4.18 µM (active).
Consider `Nc1cc(C(F)(F)F)c(-c2cc(N3CCOCC3)nc(N3CCOCC3)n2)cn1`, for which the max response is -15.2% (inactive).
For the compound `O=c1[nH]nc(Sc2ncc([N+](=O)[O-])s2)n1-c1ccc2c(c1)OCCO2`, the Potency is 7.43 µM (active).
For `C[C@@H](Oc1cc(-n2cnc3ccc(CN4CCN(C)CC4)cc32)sc1C(N)=O)c1ccccc1C(F)(F)F`, the Potency is 18.7 µM (active).
On to `COc1cc(C(C)C)c2c(c1)S(=O)(=O)N(COc1cc(=O)n3cccc(OCCN4CCCCC4)c3n1)C2=O`, for which the max response is -3.11% (inactive).
As to `CC(C)(C)OC(=O)Nc1ccc(-c2cc(C(=O)NCCCCCCC(=O)NO)no2)cc1`, the Potency was 9.35 µM (active).
For `Cc1cnc(-c2cnc(NCCNc3ccc(C#N)cn3)nc2-c2ccc(Cl)cc2Cl)[nH]1`, the max response was 11.2% (inactive).
The same measure, in the same setting: the value for `Clc1ccc2ncc(-c3cccc(NC4CNC4)n3)n2c1` was -0.805% (inactive); that for `Nc1nccc(Oc2ccc(NC(=O)c3c[nH]cc(-c4ccc(F)cc4)c3=O)cc2F)c1Cl` was -5.48% (inactive); that for `Cc1nc2ccc(CN(C)c3ccc(C(=O)N[C@@H](CCC(=O)O)C(=O)O)s3)cc2c(=O)[nH]1` was 16% (inactive) and -8.64% (inactive).
As to `COc1cc2nccc(Oc3ccc(NC(=O)C4(C(=O)Nc5ccc(F)cc5)CC4)cc3)c2cc1OC`, the max response is 4.76% (inactive).
Regarding `COc1cc2c(Oc3ccc4[nH]c(C)cc4c3F)ncnc2cc1OCCCN1CCCC1`, the Potency is 18.7 µM (active).
Turning to `COc1cc(C(=O)NS(=O)(=O)c2ccccc2C)ccc1Cc1cn(C)c2ccc(NC(=O)OC3CCCC3)cc12`, the max response was 2.7% (inactive).
